Shown is part of a subset that was picked to be rich in hits.
HIV RNase H inh-1: inhibitors of HIV-1 reverse transcriptase RNase H; P04585; inhibition, % at 10 µM; 65,000 compounds, 1.9% hits; RT-RNase H RNA/DNA duplex cleavage, fluorescence; in the data active means inhibition above about 50%
HIV RNase H inh-2: confirmation of HIV-1 reverse transcriptase RNase H inhibitors; shares compounds with HIV RNase H inh-1; inhibition, % at 10 µM; AID 651; Recombinant RT RNase H, fluorescent RNA/DNA duplex cleavage; 1,000 compounds, 39% hits; in the data active means inhibition above about 48%; inconclusive means no clear call, values can overlap the other calls
A number is an active result.

Results for CCOC(=O)c1nn(-c2ccc(OC)cc2)c(=O)c2c(NC(=O)c3ccco3)scc12 ?
HIV RNase H inh-1: inactive

Results for O=C1CCC(c2ccccc2)N1C(=O)c1cccnc1 (centres undefined) ?
HIV RNase H inh-1: inactive

Results for CCC(=O)N1CCN(CCN=Cc2c(O)n(C3CCCCC3)c(=O)n(C3CCCCC3)c2=O)CC1 ?
HIV RNase H inh-1: inactive

Results for Cc1ccc(C)c(-n2c(N)c(C(N)=O)sc2=S)c1 ?
HIV RNase H inh-1: inactive

What do the screens show for `O=C(O)c1cccc(N2CCCC2)c1`?
HIV RNase H inh-1: inactive

Results for N#CC1=C2C=CC=CN2CC1=O ?
HIV RNase H inh-1: inactive

Results for c1nc(NCCN2CCOCC2)c2sc3nc(N4CCOCC4)c4c(c3c2n1)CCC4 ?
HIV RNase H inh-1: inactive

What do the screens show for `c1ccc(CNc2nc3ccccc3[nH]2)cc1`?
HIV RNase H inh-1: inactive

Results for O=C1NCCCC2c3c(cc(Br)c(O)c3Br)OC12N1CCOCC1 (centres undefined) ?
HIV RNase H inh-1: inactive

How did CC(C)C(c1nnnn1C1CCCC1)N1CCN(C(=O)c2ccco2)CC1 (centres undefined) do in these assays?
HIV RNase H inh-1: inactive

Results for Oc1c(Cl)cc(Cl)c2c1NCCC2 ?
HIV RNase H inh-1: 80; HIV RNase H inh-2: inactive

How did O=C(c1coc(=O)c(Br)c1)N1CCOCC1 do in these assays?
HIV RNase H inh-1: 61.5; HIV RNase H inh-2: inactive

Results for COC(=O)C1=C(C)NC(=O)NC1c1ccc(OCC(=O)N2CCCCC2)cc1 (centres undefined) ?
HIV RNase H inh-1: inactive

Results for O=C(c1ccc(CNc2c(N3CCCC3)c(=O)c2=O)cc1)N1CCc2ccccc2C1 ?
HIV RNase H inh-1: inactive

How did CCn1c(CNC(=O)c2ccc(OC)cc2)nnc1SCC(=O)c1ccccc1 do in these assays?
HIV RNase H inh-1: inactive

What do the screens show for `Nn1c(SC/C=C/c2ccccc2)nnc1-c1ccccn1`?
HIV RNase H inh-1: inactive

How did O=C(CC1(O)C(=O)Nc2ccc(Br)cc21)c1ccc2c(c1)OCO2 (centres undefined) do in these assays?
HIV RNase H inh-1: inactive

How did CC1CCc2sc3c(c2C1)c1ncnn1c(=O)n3CC(=O)c1ccc(Br)cc1 (centres undefined) do in these assays?
HIV RNase H inh-1: inactive

Results for O=C(COC(=O)c1cc(S(=O)(=O)N2CCOCC2)cs1)c1ccccc1 ?
HIV RNase H inh-1: inactive

What do the screens show for `CCOc1ccc(C2C=C(c3ccccc3)Nc3ncnn32)cc1` (centres undefined)?
HIV RNase H inh-1: inactive

How did CC(=O)Nc1c(C(=O)O)oc2ccc(Cl)cc12 do in these assays?
HIV RNase H inh-1: inactive

What do the screens show for `C=CCn1c(SCC(=O)c2ccc(NS(=O)(=O)c3ccccc3)cc2)nnc1-c1cccs1`?
HIV RNase H inh-1: inactive

How did CNC(=O)ON(C(=O)NC)C1N(C)C(=S)SC1(C)C (centres undefined) do in these assays?
HIV RNase H inh-1: inactive

How did CC(=O)Nc1ccc(OC(F)(F)C(F)C(F)(F)F)c(NC(C)=O)c1 (centres undefined) do in these assays?
HIV RNase H inh-1: inactive

How did CC(C)(NCc1ccccc1Cl)C(=O)O do in these assays?
HIV RNase H inh-1: inactive

How did Cc1ccc(S(=O)(=O)NC(=O)COc2ccccc2C(N)=O)cc1 do in these assays?
HIV RNase H inh-1: inactive

Results for O=c1/c(=C\c2cccnc2)sc2nc3ccccc3n12 ?
HIV RNase H inh-1: inactive

Results for O=C(NCC(=O)N(c1ccc(F)cc1)C(C(=O)NCC1CCCO1)c1ccccc1)c1ccco1 (centres undefined) ?
HIV RNase H inh-1: 56.6; HIV RNase H inh-2: inactive

What do the screens show for `Cn1c2c(c(=O)n(C)c1=O)C(c1cccc(Br)c1)C1C(=O)c3ccccc3C1=N2` (centres undefined)?
HIV RNase H inh-1: inactive

Results for CCn1c(=O)cc(SCC(=O)NCCCN2CCN(c3ccc(F)cc3)CC2)c2ccccc21 ?
HIV RNase H inh-1: 66.2; HIV RNase H inh-2: inactive

Results for Cc1ccc(S(=O)(=O)NC(CN2CCOCC2)=NCCNS(=O)(=O)c2ccccc2)cc1 ?
HIV RNase H inh-1: inactive

Results for O=C(CSc1nnnn1-c1ccc(Cl)cc1)N1CCc2ccccc2C1 ?
HIV RNase H inh-1: inactive

What do the screens show for `COc1ccc(-n2ncc3c(N4CCN(c5cc(C)ccc5C)CC4)ncnc32)cc1`?
HIV RNase H inh-1: 54.0; HIV RNase H inh-2: inactive

What do the screens show for `COc1ccc(C2N(c3cc(Cl)ccc3OC)C(=O)C3CCCN32)cc1` (centres undefined)?
HIV RNase H inh-1: inactive

How did Cc1cc(NC(=O)CSc2nc3c(c(-c4cccnc4)c2C#N)CCC3)no1 do in these assays?
HIV RNase H inh-1: inactive

What do the screens show for `Cc1cc(NC(=O)CSc2nc3sc4c(c3c(=O)n2C)CCCC4)no1`?
HIV RNase H inh-1: inactive

How did CSc1nc(NCCOCCO)c2sc3nc(-c4ccco4)c4c(c3c2n1)CCC4 do in these assays?
HIV RNase H inh-1: 70.0; HIV RNase H inh-2: inactive

What do the screens show for `CCn1cc(C(=O)NCc2ccco2)c(=O)c2cc(S(=O)(=O)N3CCCCCC3)ccc21`?
HIV RNase H inh-1: inactive

What do the screens show for `COc1ccc(Br)cc1C1CC(=O)N2CN(Cc3ccccc3)CSC2=C1C#N` (centres undefined)?
HIV RNase H inh-1: inactive

Results for COc1ccc(NC(=O)CSc2nc3c(c(=O)n2-c2ccc(C)cc2)SCC3)c(OC)c1 ?
HIV RNase H inh-1: inactive

How did N#Cc1c(NC(=O)c2nc3ncccn3n2)sc2c1CCCCC2 do in these assays?
HIV RNase H inh-1: inactive

Results for CCOC(=O)c1cnc(SCC(=O)NCc2cccs2)nc1N ?
HIV RNase H inh-1: inactive

What do the screens show for `CCOC(=O)C1C(=O)NC(SC)=C(C#N)C1c1ccccc1F` (centres undefined)?
HIV RNase H inh-1: inactive

How did Cc1cc(C)c(S(=O)(=O)Nc2ccc[nH]c2=O)c(C)c1 do in these assays?
HIV RNase H inh-1: inactive

How did O=C(NCC1CCCO1)c1cc(-c2ccco2)nc2ccccc12 (centres undefined) do in these assays?
HIV RNase H inh-1: inactive

How did O=c1[nH]c(=O)n(Cc2ccccc2)c(O)c1C=Nc1ccc(CN2CCOCC2)cc1 do in these assays?
HIV RNase H inh-1: inactive

How did CC(C)C(c1nnnn1C1CCCC1)N1c2ccccc2CC1C (centres undefined) do in these assays?
HIV RNase H inh-1: 74.2; HIV RNase H inh-2: inactive

How did CCOC(=O)C1=C(N)n2c(s/c(=C\c3cccs3)c2=O)=C(C(=O)OCC)C1c1cccs1 (centres undefined) do in these assays?
HIV RNase H inh-1: inactive

Results for Cc1onc(-c2ccccc2Cl)c1C(=O)Nc1sc2c(c1C#N)CCC2 ?
HIV RNase H inh-1: inactive

Results for COc1ccc(N2CCN(C(CNS(=O)(=O)c3cc(F)ccc3F)c3cccnc3)CC2)cc1 (centres undefined) ?
HIV RNase H inh-1: inactive

How did Nc1c(C(=O)NCc2cccnc2)sc(=S)n1-c1ccccc1 do in these assays?
HIV RNase H inh-1: 59.8; HIV RNase H inh-2: 63.4

Results for CCOc1ccccc1N1CCN(S(=O)(=O)c2cccs2)CC1 ?
HIV RNase H inh-1: inactive

How did CC(c1nnc(SCC(=O)NC(=O)NCc2ccco2)n1-c1ccc(Cl)cc1)N(C)C (centres undefined) do in these assays?
HIV RNase H inh-1: inactive

How did CC(C)CNC(=O)c1cccc(NC(=O)c2ccc(NC(=O)c3ccco3)cc2)c1 do in these assays?
HIV RNase H inh-1: inactive

What do the screens show for `C/C(NCCN1CCOCC1)=C(\C#N)C(N)=O`?
HIV RNase H inh-1: inactive

What do the screens show for `O=C1CC(N2CCN(c3ccc(O)cc3)CC2)C(=O)N1Cc1cccs1` (centres undefined)?
HIV RNase H inh-1: 80.7; HIV RNase H inh-2: inactive

How did COc1ccc(-c2nc(-c3cccs3)c(-c3cccs3)[nH]2)cc1O do in these assays?
HIV RNase H inh-1: inactive

Results for NS(=O)(=O)c1cc2c(cc1Cl)NC(C1C[C@H]3C=C[C@@H]1C3)NS2(=O)=O (some centres undefined) ?
HIV RNase H inh-1: inactive
